Measured values reported in PubChem BioAssay (Tox21).
Inconclusive results are not listed. Activity calls are given as the source filed them. Unless noted, the call rests on the fitted dose curve; in most records, active means well fitted curve in the direction sought with a large enough effect in the repeat runs; inconclusive means weak or mixed curves; inactive means no such curve, though single readings can be large; an effect the other way counts as inactive or inconclusive.

Tests used:
[1] = qHTS assay to identify small molecule agonists of the vitamin D receptor (VDR) signaling pathway - cell viability counter screen (AID 743224); further: series mostly up to about 63 µM; nearly all actives have a fitted effect of over 50% in size
In short: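 VDR-bla cells were preincubated 4 h at 37C/5% CO2, then exposed to compounds for 16 h. After the 2 h room-temperature bla FRET read, CellTiter-Glo was added to the same wells and luminescence read after 30 min.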

[2] = qHTS assay to identify small molecule antagonists of the vitamin D receptor (VDR) signaling pathway - cell viability counter screen (AID 743225); further: nearly all actives have a fitted effect of over 50% in size
In short: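 HEK293T VDR-bla; cpd + 1a,25-(OH)2D3 3 nM final, 16 h 37C/5% CO2; B/G FRET substrate 2 h RT; then CellTiter-Glo 30 min RT, luminescence.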

[3] = qHTS assay to identify small molecule agonists of the endoplasmic reticulum stress response signaling pathway (AID 1159516; active means well fitted activation curve with a large enough effect in the signal ratio in the repeat runs, not every such curve was filed as active; the % refers to the signal ratio)
In short: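 CellSensor ESRE-bla HeLa cells, carrying a beta-lactamase reporter driven by the ER stress response element, were plated overnight and exposed to compounds for 5 hr at 37 C. Reporter activity was read as FRET substrate fluorescence after 2 hr at room temperature.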

[4] = qHTS assay to identify small molecule agonists of the endoplasmic reticulum stress response signaling pathway - cell viability counter screen (AID 1159517; calls by dose curve; further: series mostly up to about 61 µM; nearly all actives have a fitted effect of over 50% in size)
In short: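 Luminescence readout: CellTiter-Glo, 30 min RT, same wells as the ESRE-bla reporter read. HeLa ESRE-bla, 1,500 cells/well, o/n 37 C; cpd 5 hr 37 C/5% CO2.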

[5] = qHTS assay to identify small molecule antagonists of the retinoid-related orphan receptor gamma (ROR-gamma) signaling pathway - cell viability counter screen (AID 1159520); further: nearly all actives have a fitted effect of over 50% in size
In short: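 Tet-on ROR gamma CHO cells (1,000/well) were plated 4 hr, given compounds in DMSO for 2 hr at 37 C, then induced with 1 uM final doxycycline for 16 hr. Viability was read as ATP by CellTiter-Glo luminescence after 30 min.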

[6] = target: Nuclear receptor ROR-gamma (Homo sapiens) (UniProt P51449); assay: qHTS assay to identify small molecule antagonists of the retinoid-related orphan receptor gamma (ROR-gamma) signaling pathway (AID 1159521)
In short: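 Cells were plated, rested 4 h at 37 C, exposed to compounds for 2 h, then given 1 uM final doxycycline hyclate to induce RORγ expression. After 16 h, ONE-Glo luminescence from the ROR response element reporter was measured.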

[7] = qHTS assay to identify small molecule agonists of the AP-1 signaling pathway - cell viability counter screen (AID 1159525; calls by dose curve; further: nearly all actives have a fitted effect of over 55% in size)
In short: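 ME-180 AP-1-bla, 2500 cells/well, Opti-MEM + 0.5% dialyzed FBS; overnight 37 °C; cpd 15-pt titration, 5 h 37 °C; CellTiter-Glo 30 min RT; luminescence read; normalised to TOAB and DMSO controls.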

[8] = qHTS assay to identify small molecule agonists of the AP-1 signaling pathway (AID 1159526; calls by dose curve)
[9] = target: Retinoic acid receptor RXR-alpha (Homo sapiens) (UniProt P19793); assay: qHTS assay to identify small molecule agonists of the RXR signaling pathway (AID 1159527; calls by dose curve; further: nearly all actives have a fitted effect of over 35% in size)
Chain of Retinoic acid receptor RXR-alpha (Homo sapiens) (P19793 whole entry, looked up): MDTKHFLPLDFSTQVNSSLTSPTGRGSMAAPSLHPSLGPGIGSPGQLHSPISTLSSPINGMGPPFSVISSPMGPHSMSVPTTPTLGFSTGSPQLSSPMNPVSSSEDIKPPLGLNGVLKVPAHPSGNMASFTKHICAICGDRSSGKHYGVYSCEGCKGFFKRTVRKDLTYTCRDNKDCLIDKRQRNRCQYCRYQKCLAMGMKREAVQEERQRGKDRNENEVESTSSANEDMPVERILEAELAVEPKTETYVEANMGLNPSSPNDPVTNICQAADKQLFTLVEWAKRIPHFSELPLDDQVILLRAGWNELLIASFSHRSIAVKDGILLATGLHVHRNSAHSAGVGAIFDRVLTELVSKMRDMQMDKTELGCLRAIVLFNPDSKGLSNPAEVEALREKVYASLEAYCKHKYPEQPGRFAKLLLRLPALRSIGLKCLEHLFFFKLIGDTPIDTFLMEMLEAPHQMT
In short: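 Cells plated at 2,000/well, rested 5 hr at 37 C, pin-dosed with DMSO compound solutions, incubated 16 hr, then loaded with B/G FRET substrate for 2 hr at RT before dual-emission fluorescence reading.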

[10] = qHTS assay to identify small molecule agonists of the RXR signaling pathway - cell viability counter screen (AID 1159529)
In short: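 Steps: seed RXR-alpha-UAS-bla HEK 293T cells in assay medium containing 2% charcoal-stripped FBS; incubate 5 hr; add compounds in DMSO; incubate 16 hr at 37 C; after the bla read, add CellTiter-Glo and read luminescence at 30 min.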

[11] = qHTS assay to identify small molecule antagonists of the retinoid acid receptor (RAR) signaling pathway - cell viability counter screen (AID 1159551); further: nearly all actives have a fitted effect of over 35% in size
In short: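 C3RL4 cells were seeded overnight at 37 C, then treated with compounds plus 1 uM (final) retinol for 6 h at 37 C. Viability was read as ATP by CellTiter-Glo luminescence after 30 min at room temperature.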

[12] = qHTS assay to identify small molecule antagonists of the retinoic acid receptor (RAR) signaling pathway (AID 1159552; further: nearly all actives have a fitted effect of over 50% in size)
In short: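 Retinol at 1 uM final stimulated RARE-luciferase expression in C3RL4 cells exposed to test compounds for 6 hr at 37 C. Reduced luminescence, read 30 min after detection reagent, indicated pathway antagonism.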

[13] = qHTS assay to identify small molecule agonists of the retinoic acid receptor (RAR) signaling pathway (AID 1159553)
In short: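 C3RL4 cells carrying a RARE luciferase reporter were plated overnight at 37 C, then exposed to compounds in DMSO for 6 hr at 37 C and 5% CO2. Luminescence was read 30 min after luciferase reagent addition at room temperature.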

[14] = qHTS assay to identify small molecule agonists of the NFkB signaling pathway - cell viability counter screen (AID 1159515; calls by dose curve; further: series mostly up to about 61 µM; nearly all actives have a fitted effect of over 55% in size)
In short: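 NFkB-bla ME-180 cells, 2,000/well, were plated overnight at 37 C, 5% CO2, then exposed to compounds in DMSO for 5 hr. After the bla FRET read, CellTiter-Glo was added to the same wells; luminescence was read after 30 min at room temperature.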

Measured: Potency

CO[C@@]1(NC(=O)C(C(=O)O)c2ccc(O)cc2)C(=O)N2C(C(=O)O)=C(CSc3nnnn3C)CO[C@@H]21 (stereo not given in full)
not listed: [14]
inactive: all other assays above

CCCCCCCCCCCCSC
not listed: [3] | [12] | [13]
inactive: all other assays above

O=[N+]([O-])c1ccc(/C=N\O)o1
inactive: [2] | [14] | [4] | [7] | [8] | [9] | [10] | [11]

CCN1CCOCC1
not listed: [3] | [5]
inactive: all other assays above

O=CN(CCO)CCO
not listed: [2] | [3] | [12] | [13]
inactive: all other assays above

C=C(C)C(=O)OCC(O)CO (stereo not given)
not listed: [3] | [12] | [13]
inactive: all other assays above

CCC(C(=O)NC(=O)NC(C)=O)c1ccccc1 (stereo not given)
not listed: [3] | [12] | [13]
inactive: all other assays above

Nc1ccccn1
not listed: [3] | [5]
inactive: all other assays above

CC(C)c1ccc2ncccc2c1
not listed: [2] | [3] | [6] | [13]
inactive: all other assays above

CCCO[Si](OCCC)(OCCC)OCCC
inactive: [2] | [14] | [4] | [5] | [7] | [8] | [10] | [11]

NCCCC[C@H](N[C@@H](CCc1ccccc1)C(=O)O)C(=O)N1CCC[C@H]1C(=O)O
not listed: [1] | [3] | [5] | [12] | [13]
inactive: all other assays above

O=C(CO)[C@@H](O)[C@H](O)[C@@H](O)CO
not listed: [3] | [12] | [13]
inactive: all other assays above

CC1(C)OC[C@@H](COC(=O)CCc2ccc(OC[C@@H](O)CNCCNC(=O)N3CCOCC3)cc2)O1
not listed: [3] | [12] | [13]
inactive: all other assays above

CC(=O)c1cnccn1
not listed: [1] | [13] | [14]
inactive: all other assays above

CC(=O)N[C@H]1[C@H]([C@H](O)[C@H](O)CO)OC(C(=O)O)=C[C@@H]1N=C(N)N
not listed: [12] | [13] | [14]
inactive: all other assays above

CCCCOCCOC(=O)CCCCCCCCC(=O)OCCOCCCC
not listed: [6] | [13] | [14]
inactive: all other assays above

CC(C)(N)C#N
not listed: [6] | [12] | [13] | [14]
inactive: all other assays above

CCOc1ccccc1OCC
not listed: [9] | [12] | [13] | [14]
inactive: all other assays above

NC(CCC(=O)O)C(=O)O (stereo not given)
not listed: [1] | [6] | [12] | [13] | [14]
inactive: all other assays above

CC(=O)N1C[C@H](O)C[C@H]1C(=O)O
not listed: [1] | [12] | [13] | [14]
inactive: all other assays above

CO[C@@]1(NC(=O)CSC[C@@H](N)C(=O)O)C(=O)N2C(C(=O)O)=C(CSc3nnnn3C)CS[C@@H]21
not listed: [9] | [12] | [13] | [14]
inactive: all other assays above

Nc1c2c(nc3c1CCC3)CCCC2
not listed: [3] | [12] | [14]
inactive: all other assays above
